DT40 TDP1 no CPT: qHTS for Inhibitors of human tyrosyl-DNA phosphodiesterase 1 (TDP1): qHTS in cells in absence of CPT; DT40 Tdp1-/- hTDP1 cells, no CPT, ATP luminescence, 48 h; hit rate 15% among 420,000; AID 686978, 2013; Potency, µM (top dose mostly 46.2 µM), hits mostly inhibitors; note: nearly all actives have a fitted effect of over 55% in size
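Luminescent ATP content (CellTiter-Glo) served as the growth readout. Knockout chicken DT40 cells expressing human TDP1 were exposed to compounds without camptothecin for a minimum 48 hr at 37 °C.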
ALOX12 inh: Primary qHTS assay for inhibitors of human arachidonate 12S-lipoxygenase (ALOX12): Round 2; purified 12hLO, xylenol orange hydroperoxide absorbance; Polyunsaturated fatty acid lipoxygenase ALOX12 (Homo sapiens), P18054; hit rate 1.1% among 580,000; Potency, µM (titrated, usually from 108 µM), most hits filed as inhibitors
Target sequence (P18054 whole entry, looked up): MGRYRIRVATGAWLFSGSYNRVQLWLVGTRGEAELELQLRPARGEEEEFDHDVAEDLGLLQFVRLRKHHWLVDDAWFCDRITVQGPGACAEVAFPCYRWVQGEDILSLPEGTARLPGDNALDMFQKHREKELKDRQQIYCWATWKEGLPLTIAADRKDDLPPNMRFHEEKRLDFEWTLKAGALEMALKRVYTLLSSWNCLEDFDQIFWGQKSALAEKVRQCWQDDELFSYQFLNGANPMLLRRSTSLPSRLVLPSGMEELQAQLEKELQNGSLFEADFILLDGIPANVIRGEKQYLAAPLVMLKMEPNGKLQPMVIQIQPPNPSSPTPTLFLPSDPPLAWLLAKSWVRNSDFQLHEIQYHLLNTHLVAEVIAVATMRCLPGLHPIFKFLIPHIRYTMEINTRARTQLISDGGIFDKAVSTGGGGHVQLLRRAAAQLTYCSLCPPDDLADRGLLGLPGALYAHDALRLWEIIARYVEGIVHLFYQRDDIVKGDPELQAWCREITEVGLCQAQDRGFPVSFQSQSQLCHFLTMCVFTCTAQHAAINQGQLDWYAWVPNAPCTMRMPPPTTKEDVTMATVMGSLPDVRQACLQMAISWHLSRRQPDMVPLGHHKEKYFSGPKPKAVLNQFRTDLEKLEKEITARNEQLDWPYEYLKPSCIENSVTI
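Hydroperoxide product was detected by ferrous iron/xylenol orange as the 573 to 405 nm absorbance ratio. Arachidonic acid at 40 uM (final) was turned over for 30 min at room temperature by 150 nM human 12hLO, pH 7.0 Hepes buffer, after 15 min compound preincubation.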
IL1B secr inh: qHTS for Inhibitors of Inflammasome Signaling: IL-1-beta AlphaLISA Primary Screen; THP-1 LPS/ATP IL-1B secretion, AlphaLISA, 16 h; hits give low values; activity change, % at 57.5 µM; hit rate 4.7% among 360,000; in the data active = activity change below about -50%; inconclusive = mostly about -30% to -49%
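Secreted IL-1B measured by AlphaLISA bead assay after 16 h compound exposure of THP-1 cells; compounds (final up to 57.5 uM) added 1 h before LPS (250 ng/mL) and ATP (1.25 mM) stimulation; lower signal means less secretion.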
HT1080 IDH1KD tx: qHTS for induction of synthetic lethality in tumor cells producing 2HG: qHTS for the HT-1080-IDH1KD cell line | HT-1080 IDH1 knockdown viability, ATP luminescence, 48 h | Potency, µM (series often up to 46.1 µM), actives largely listed as cytotoxic | hit rate 2% among 360,000 | AID 686971, 2013
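HT-1080-IDH1KD cells (IDH1 knocked down), 750/well in RPMI with 5% FBS, treated with compound 48 h at 37 degrees C. Viability by CellTiter-Glo luminescence, normalised to DMSO and no-cell wells; concentration-response curves classed.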
DT40 TDP1 CPT: qHTS for Inhibitors of human tyrosyl-DNA phosphodiesterase 1 (TDP1): qHTS in cells in presence of CPT | chicken DT40 Tdp1-/-;hTDP1 cells + 20 nM CPT, ATP luminescence, 48 h | Potency, µM (top dose mostly 46.2 µM), usual class: inhibitors | hit rate 12% among 420,000; note: nearly all actives have a fitted effect of over 55% in size
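Cell growth measured by CellTiter-Glo luminescence after a minimum 48 h, 37 C compound exposure with 20 nM CPT in Tdp1-knockout DT40 cells stably expressing hTDP1, seeded 400/well; qHTS titration format.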
HT1080-NT tox: qHTS for induction of synthetic lethality in tumor cells producing 2HG: qHTS for the HT-1080-NT fibrosarcoma cell line; hit rate 1.6% among 360,000; Potency, µM (series often up to 46.1 µM), actives largely listed as cytotoxic; AID 686970, 2013; HT-1080-NT fibrosarcoma viability, CellTiter-Glo ATP luminescence, 48 h;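 note: NT is the 2HG producing partner of a matched IDH1 knockdown line; nearly all actives have a fitted effect of over 55% in size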
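Viability by CellTiter-Glo luminescence after 48 h compound exposure at 37C of HT-1080-NT cells (750/well, RPMI, 5% FBS). % activity scaled between DMSO wells and medium-only wells, then curve-fitted and categorized by curve class.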
A number is an active result; . = inactive; ? = inconclusive; / = not tested or not shown. Only a selection was taken, and hits are over-represented in it overall. Unless noted, calls come from the whole dose curve; as a rule, active = well fitted curve in the direction sought with a large enough effect; inconclusive = small, poorly fitted or top-dose-only effect, or another doubt; inactive = no such curve, though single readings can be large; an effect the other way counts as inactive or inconclusive.

SMILES	DT40 TDP1 no CPT	ALOX12 inh	IL1B secr inh	HT1080 IDH1KD tx	DT40 TDP1 CPT	HT1080-NT tox
S=C(NCCc1ccccc1)N/N=C/c1cccc(Cl)c1Cl	.	50µM	.	.	.	.
CCC(CC)C(CNC(=O)c1ccccc1Br)N1CCOCC1 (stereo unspecified)	/	.	/	/	/	/
CCNC(=O)C1CCCN(Cc2ccc(C(F)(F)F)cc2)C1 (stereo unspecified)	/	.	/	/	/	/
CN(C1CCc2nn(C)c(=O)n2CC1)S(=O)(=O)c1ccc(Cl)s1 (stereo unspecified)	/	.	/	/	/	/
CCC(=C/c1ccccc1)/C=N/O	/	.	/	/	/	/
COc1cc(OC)c(OC)cc1/C=N/NC(=S)NCCN1CCOCC1	16.4µM	.	.	.	18.4µM	.
COc1cccc(C(=O)N2CCC3(CC2)NC(=O)N(Cc2ccccc2)C3=O)c1	/	.	/	/	/	/
CC1(C(=O)NCc2ccc(C(F)(F)F)cc2)CCN1Cc1ccc(-c2ccccc2)o1 (stereo unspecified)	?	?	-54	?	?	?
COc1ccccc1NC(=O)c1cc2c(=O)n(C)c3ccccc3c2n1C	14.6µM	.	?	.	?	.
CC(=O)Nc1cccc(-c2ccnc3c2CC(C)(C(=O)Nc2ccc(Cl)c(C(F)(F)F)c2)O3)c1 (stereo unspecified)	13µM	.	-67	23µM	10µM	?
CCOC(=O)C1=C(CC)Nc2ccccc2N=C1NC(=O)CCNC(C)=O	?	.	.	.	.	.
O=c1ccc(-c2ccccc2)nn1Cc1ccccc1F	.	.	-62	.	.	.
CCC/C(=N\NC(=O)C(C)C)c1ccccc1	/	.	/	/	/	/
CCN(Cc1cccc(S(=O)(=O)O)c1)c1ccc(C(=C2C=CC(=[N+](CC)Cc3cccc(S(=O)(=O)O)c3)C=C2)c2ccccc2S(=O)(=O)[O-])cc1	13µM	/	/	/	2µM	/
O=C(O)c1cccc(NCc2ccc(Cl)cc2)c1	/	.	/	/	/	/
C=CCn1c(O)c(N=Nc2ccccc2)c2ccccc21	?	?	.	.	?	.
Oc1ccc(N=Nc2ccc3c(c2)OCCO3)c2ncccc12	2.06µM	.	.	3.66µM	2.91µM	?
CC(OC(=O)c1ccc([N+](=O)[O-])o1)C(=O)Nc1nc(-c2ccc(F)c(F)c2)cs1 (stereo unspecified)	20.6µM	.	?	.	20.6µM	.
Cc1c(C2(O)CCCCC2)[nH]c2cc(C(F)(F)F)ccc12	16µM	?	-65	?	21µM	?
CCNC(=S)N1CCN(c2nc(-c3ccc(F)cc3)cs2)CC1	?	?	.	.	?	?
CCNc1ncc2nc(-c3ccc(F)cc3)c(=O)n(Cc3ccc(F)cc3)c2n1	.	?	/	/	.	/
Cc1ccc2cc(CNC(C)(C)C)c(=O)[nH]c2c1	.	.	.	.	.	.
CCC1CCC2(CC1)NC(=O)N(CC(=O)Nc1cccc(S(=O)(=O)N(C)c3ccccc3)c1)C2=O (stereo unspecified)	?	?	.	?	?	?
COc1ccc(NC2CCCN(Cc3cccc4cnccc34)C2)cc1 (stereo unspecified)	21µM	.	.	.	?	.
C[C@@H]1CN([C@@H](C)CO)C(=O)c2cccc(NS(=O)(=O)c3cccs3)c2O[C@H]1CN(C)Cc1ccc(C(F)(F)F)cc1	?	.	.	.	16.4µM	.
Cc1ccsc1-c1cc2nc(NCCCN(C)C)n(C)c(=O)c2s1	23µM	?	.	?	23µM	5.8µM
O=C(COc1ccc(F)cc1)NCc1ccc2c(c1)CCN2C(=O)c1ccccc1	.	.	/	/	.	/
CCOc1ccccc1CNC(=O)CCCN1C(=O)COc2ccc(C)cc21	18µM	.	/	/	?	/

High-throughput results: PubChem, National Center for Advancing Translational Sciences (NCATS)
